# Where “and” joins values, the source holds several entries; their conditions need not be identical. Equal values may be shown once. Results filed as inconclusive are left out. Calls of active or inactive are those of the source. Calls come from the whole dose curve.
# Experiment: qHTS Assay for Lipid Storage Modulators (AID 1519); for activity change, negative = inhibition: % is set by controls: 0 for no effect and ±100 for the full control effect
# Conditions: Drosophila S3 cells, BODIPY lipid droplet/cell ratio, laser cytometry, cells loaded with oleic acid
# Text: NIH Molecular Libraries Probe Production Centers Network [MLPCN]
# NIH Chemical Genomics Center [NCGC]
# Assay Submitter (PI): Beller, Mathias; Max-Planck-Institut fur Biophysikalische Chemie
# NCGC Assay Overview: Storing lipids as a reservoir for energy or the anabolism of elementary metabolites is a common feature of probably all cells and is conserved from bacteria to humans. The universal cellular lipid storage organelle is the so-called lipid storage droplet (LD). Although ubiquitous, LDs share a simple structure composed of a hydrophobic core that harbors the storage lipids, which is shielded by a droplet-specific phospholipid monolayer to which proteins are attached. The current model of LD biogenesis involves an incorporation of the lipid core into the membrane leaflets of the endoplasmic reticulum (ER) followed by a subsequent budding-like maturation of a LD, which ultimately pinches off. Once released, LD volume can increase by localized lipogenesis or fusion of existing droplets. Storage lipids are re-mobilized enzymatically by lipase activity. Lipase regulation in the adipocyte is heavily studied and involves multiple components including catecholamine signaling, the LD-associated proteins Perilipin and comparative gene identification-58 (CGI-58) and at least two lipases named hormone sensitive lipase (HSL) and adipocyte triglyceride lipase (ATGL). LD regulation outside of the adipocyte is poorly understood and only few components are known. However, there is an urgent need to learn more about ectopic fat depots as mislocalized storage of lipids, for example in the liver or muscle, is an eminent health problem associated with insulin resistance or the metabolic syndrome. We developed a laser-scanning cytometer assay to enable 1,536-well screening and combined the results of the small molecules screen with an RNAi database based on lipid storage.
# NCGC Assay Protocol Summary:
# We dispensed 4 uL of cells at 1.25 x 10^6 cells/mL into LoBase Aurora COC 1,536-well plates (black walled, clear bottom) with a bottle-valve solenoid-based dispenser (Aurora) to obtain 5,000 cells/well. Triacsin C (Sigma-Aldrich T-4540), an inhibitor of long-chain fatty acyl CoA synthetase that blocks synthesis of triglycerides, was used as a positive control for lipid under-storage. A total of 23 nL of compound solution of different concentrations were transferred to the assay plates using a Kalypsys pin tool equipped with a 1,536-pin array containing 10-nL slotted pins (FP1S10, 0.457-mm diameter, 50.8 mm long; V&P Scientific). One microliter of oleic acid (400 uM) was added, and the plate was lidded with stainless steel rubber gasket lined lids containing pinholes. […] Fluorescence was detected by excitation of the fluorophores with a 488-nm laser on an Acumen Explorer (TTP Lab Tech). The total intensity in channel 1 (500-530 nm) reflected lipid droplet accumulation. […] The ratio of the total intensity in PMT channel 1 over total intensity of channel 3 was also calculated. Percent activity was computed relative to an internal control (100% inhibited lipid droplet deposition due to the presence of 20 uM Triacsin C), which was added to 32 wells/plate.
# [1] = measured here: cell count channel max response
# [2] = measured here: lipid channel max response
SMILES,"activity change, negative = inhibition (at 25.7 µM (top of the series))",max response [1],max response [2],"activity change, negative = inhibition (at 57.5 µM (top of the series))"
CO[C@@]12C[C@@H](COC(=O)c3cncc(Br)c3)CN(C)[C@H]1Cc1cn(C)c3cccc2c13,-0.393% (inactive),-7.54%,-4.61%,–
CNCC[C@H](Oc1ccccc1OC)c1ccccc1,-2.76% (inactive),-10.8%,-15.9%,–
CCN(Cc1ccncc1)C(=O)[C@@H](CO)c1ccccc1,-4.57% (inactive),-10.2%,-15.1%,–
Cc1ccc(/C(=C/CN2CCCC2)c2ccccn2)cc1,-1.93% (inactive),0.155% and 8.83%,-0.659% and 14%,3.43% (inactive)
C[C@]12CC3CC(N)(C1)C[C@@](C)(C3)C2,–,-24.5%,-26.5%,-0.0594% (inactive)
O=c1c(-c2cc(O)c(O)c(O)c2)coc2cc(O)c(O)c(O)c12,–,7.38%,21.8%,15.6% (inactive)
NCCCNCCCCN(CCCN)/[N+]([O-])=N/O,–,-8.77%,-8.94%,-0.752% (inactive)
CC(=O)OCCNC(=O)c1cccnc1,–,15.6%,27.8%,8.28% (inactive)
C[C@@H]1Nc2ccc(Cl)cc2S(=O)(=O)N1,–,-1.71%,3.08%,6.73% (inactive)
C1=C(CN2CCOCC2)COc2c1cccc2OC[C@@H]1CNCCO1,–,5.43%,3.99%,0.797% (inactive)
COc1cc(O)c2c(=O)c(O)c(-c3ccc(O)c(O)c3)oc2c1,–,-9.74%,-5.25%,4.09% (inactive)
NC(CCC(=O)NCS(=O)(=O)O)C(=O)O (stereo not drawn),–,45.8%,46.4%,1.69% (inactive)
CN1[C@H](CC(=O)c2ccccc2)CCC[C@H]1C[C@H](O)c1ccccc1,–,24.7%,29.8%,4.17% (inactive)
N[C@H](C(=O)O)c1nn[nH]n1,–,-0.925%,-0.771%,1.12% (inactive)

# From PubChem BioAssay (NCATS)
